Screening results (PubChem BioAssay)
D2 PAM-1 – potentiates the human D2 dopamine receptor allosterically | P14416 | DiscoveRx D2 beta-arrestin cells, luminescence, 90 min; 100% = 57 uM dopamine signal | potentiation, % (concentration not given with the values) | 360,000 tested, 0.23% active | AID 624464; in the data active means potentiation above about 50%; inconclusive means mostly about 30% to 49%
Target sequence (P14416 whole entry, looked up): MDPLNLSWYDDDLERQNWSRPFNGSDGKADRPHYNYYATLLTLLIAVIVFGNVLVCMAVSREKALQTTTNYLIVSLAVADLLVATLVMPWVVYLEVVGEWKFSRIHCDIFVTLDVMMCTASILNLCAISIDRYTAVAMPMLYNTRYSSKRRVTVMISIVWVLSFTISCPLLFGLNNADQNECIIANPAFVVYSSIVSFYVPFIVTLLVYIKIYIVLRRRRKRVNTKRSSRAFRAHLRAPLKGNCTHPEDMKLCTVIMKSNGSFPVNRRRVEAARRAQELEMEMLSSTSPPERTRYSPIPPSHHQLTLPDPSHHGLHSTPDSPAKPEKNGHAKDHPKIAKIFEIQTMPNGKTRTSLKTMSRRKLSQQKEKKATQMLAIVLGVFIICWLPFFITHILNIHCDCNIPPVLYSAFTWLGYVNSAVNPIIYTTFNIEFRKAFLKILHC
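PathHunter beta-arrestin assay in DiscoveRx D2 cells. Compounds were added with an EC20 of dopamine (50 nM final) for 90 min at 37 deg C. Luminescence was read 1 h after detection reagent, with 57 uM dopamine as the EC100 control.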
D2 ag-1 – agonists of human D2 dopamine receptor (beta-arrestin) | activation, % (no concentration beside the values) | P14416 | 360,000 tested, 0.084% active | DiscoveRx PathHunter D2 beta-arrestin, luminescence, 90 min; 100% = 57 uM dopamine signal; in the data active means activation above about 40%; inconclusive means between about 15% and that limit
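DiscoveRx PathHunter D2 beta-arrestin cells (2,100/well) attached overnight, then compound-stimulated 90 min at 37 C in HBSS/10 mM HEPES/0.1% Tween-20 buffer; beta-galactosidase complementation read by luminescence after 1 h at ambient temperature. Dopamine 57 uM final (EC100) as control.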
D2 ag-2 – activates the human D2 dopamine receptor; P14416; HEK293 T-REx D2 cells, calcium flux agonist mode; activation, % at 2 µM; 340,000 tested, 0.53% active; AID 485358;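 active means activation over 3 SD above normal in the single-dose calcium agonist read, cut at about 30% in these data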
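Calcium-flux readout, 1 cycle/sec over 180 s following compound pin transfer, in inducible HEK293 Trex D2 cells (force-coupled); dopamine controls included. Positive calcium responses during this window marked compounds as potential agonists.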
D2 PAM-2 – positively modulates the human D2 dopamine receptor allosterically | P14416 | HEK293 T-REx D2, calcium flux, EC20 dopamine potentiation | potentiation, % at 10 µM | 340,000 tested, 0.34% active | AID 485347;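 active means potentiation over 3 SD above the plate norm, cut at about 30% in these data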
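Primary screen. Calcium kinetics in induced HEK293 T-REx D2 cells: compound pre-addition 180 s, EC20 dopamine, 180 s more.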
D2 antag – antagonizes the human D2 dopamine receptor. P14416. HEK293 TREx D2 cells, calcium flux, dopamine EC80. inhibition, % at 10 µM. 340,000 tested, 2% active. AID 485344; in the data active means inhibition above about 30%; inactive means below that, where a call was filed
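Overnight-induced (tetracycline, 30 C) HEK293 T-REx cells carrying force-coupled D2 receive a no-wash calcium dye, then compound, then EC80 dopamine at 180 s; signals are read kinetically throughout.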
Of the large screens only hits and unclear results are named; the others gave an inactive call. Shown are actives, neighbours in structure and some others; about 2.4% of the full set was active somewhere.

CCOC(=O)/C(C(=Nc1ccccc1)Nc1ccccc1)=C(\C)O	none
Cn1c(CCC(=O)O)nc2cc(S(=O)(=O)N3CCCCC3)ccc21	D2 antag 32.5
CNc1nc(C)nc(N/N=C/c2ccccc2)n1	D2 antag 42
CCN(CC)C(=O)N1CCN(C)CC1	D2 antag 32
CC(=O)c1ccc(NC(=O)COCc2cc(-c3ccc(F)cc3)on2)cc1	none (no result: D2 PAM-1, D2 ag-1, D2 antag)
CC(C)c1ccccc1NC(=S)NC1CCN(Cc2ccccc2)CC1	D2 antag 96
O=S(=O)(Nc1ccccn1)c1ccc(Cl)c2ccccc12	D2 antag 31
O=C(Cc1ccc(Cl)cc1)Nc1ccc2oc(=O)ccc2c1	none
Cc1cc(C)c(NC(=O)CN2C(=O)CCSc3ccc(S(=O)(=O)N4CCCC4)cc32)c(C)c1	none (no result: D2 PAM-1, D2 ag-1, D2 antag)
Cc1ccc(S(=O)(=O)N2CCOCC2)cc1C(=O)OC(C)C(=O)c1ccccc1 (stereo not drawn)	D2 antag 36.6
COc1ccc(N2CCN(Cc3cc(=O)c(OCC(=O)Nc4ccccc4)co3)CC2)cc1	none
COC(=O)c1sccc1NC(=O)Nc1ccc(C)c(C)c1	none
Cc1cc(O)ccc1N/C=C1\CCCC1=O	D2 PAM-1 64
O=C(CN1C(=O)NC(Cc2ccccc2)C1=O)Nc1ccc(F)c(Cl)c1 (stereo not drawn)	D2 antag 32.7
CCC(C)(C)NC(=O)C(c1cccn1C)N(Cc1ccc(OC)cc1)C(=O)Cn1nnc2ccccc21 (stereo not drawn)	D2 antag 30
COc1cccc(Oc2nc(-c3ccccc3O)nc3ccccc23)c1	D2 antag 43.1
COc1cccc(CNC(=O)CCC2CCCN(C(=O)c3cc(C)on3)C2)c1 (stereo not drawn)	none
Cn1c(=O)c2ccccc2n(Cc2ccccc2Cl)c1=O	D2 antag 34
CCCCC[C@H]1CN(C2CCCCC2)C(=O)[C@@H]1CC(=O)NCc1ccccc1	none
COc1ccc(N2CCN(C(CNS(=O)(=O)c3cccs3)c3cccnc3)CC2)cc1 (stereo not drawn)	none
CCSc1nnc2c(n1)OC1(CCCC1)Nc1ccccc1-2	D2 antag 38.7
CC(C)c1[nH]nc2c1C1(CCN(Cc3ccccc3)CC1)C(C#N)=C(N)O2	D2 antag 39.6
CC(=O)c1ccc(N2CCN(C(=O)CN3C(=O)NC4(CCCCC4)C3=O)CC2)c(F)c1	D2 antag 30.7
COc1cc2c(cc1OC)CN(C(=O)CCCN1C(=O)c3ccccc3C1=O)CC2	none
O=C(CSc1nnc(-c2ccc3c(c2)OCO3)o1)Nc1c(F)cccc1F	none (no result: D2 ag-2, D2 PAM-2, D2 antag)
Oc1ccc(-c2nc(-c3ccc(O)c(O)c3)cs2)cc1	D2 PAM-1 50.3
Cc1cc(=O)n(CC(C)O)c(O)c1C#N (stereo not drawn)	D2 PAM-1 62
CCCCn1c(/N=C/c2ccc(N(C)C)cc2)nc2ccccc21	D2 PAM-2 49
CN(C)C1(CNC(=O)c2cccc(S(=O)(=O)NCc3ccccc3)c2)CCCCC1	D2 antag 45
Cc1ccc(/C=N/c2sc3c(c2C#N)CCC3)o1	none
CCCCNc1ccc(C(CC(N)=O)NC(=O)Cc2cccc3ccccc23)cc1[N+](=O)[O-] (stereo not drawn)	none
O=C(Nc1cccc(-c2cscn2)c1)C1CCN(Cc2ccc(CO)o2)CC1	none
O=C1C(Cl)=C(NCc2cccnc2)C(=O)c2ccccc21	D2 ag-1 inconclusive, D2 antag 33.7
CC(C)CCN1CCN(Cc2cccs2)CC1CCO (stereo not drawn)	D2 antag 31
Cc1oc(-c2ccc(C(=O)Nc3cccc(C(F)(F)F)c3)cc2)nc1CSc1ccccc1	none (no result: D2 PAM-1, D2 ag-1, D2 antag)
Cc1ccc(CNC(=O)CN(C2CCCCC2)S(C)(=O)=O)cc1	none
Cc1ccc(Cl)c2sc(NC(=O)CS(=O)(=O)c3ccc(Cl)cc3)nc12	none (no result: D2 PAM-1, D2 ag-1, D2 ag-2, D2 antag)
O=C(Nc1ccc2c(c1)OCO2)c1cnn2cccnc12	D2 antag 69
Cc1cccc(C)c1Cn1c(C)c(C(=O)NCCC#N)sc1=O	none (no result: D2 ag-2, D2 PAM-2, D2 antag)
Clc1ccccc1Nc1ncnc2c1nc1n2CCCCC1	none (no result: D2 PAM-1, D2 ag-1, D2 antag)
CC(C)CN(C(=O)CSc1nnc(-c2cccs2)n1C1CC1)C1CCS(=O)(=O)C1 (stereo not drawn)	none (no result: D2 ag-2, D2 PAM-2, D2 antag)
COc1ccc(C(CNC(=O)c2oc3ccc(Cl)cc3c2C)N2CCCCC2)cc1 (stereo not drawn)	none
Cc1ccc(OCC(=O)Nc2nnc(SCc3cc(=O)n4cc(C)ccc4n3)s2)cc1	none (no result: D2 PAM-1, D2 ag-1, D2 antag)
Cc1cccc(NC(=O)Cn2nnc(C(=O)NCc3ccco3)c2N)c1	D2 antag 34
Cc1c(C(=O)Nc2c(N)nc(SCC(=O)NCC3CCCO3)[nH]c2=O)cccc1[N+](=O)[O-] (stereo not drawn)	none
COc1ccc(S(=O)(=O)N2CCN(Cc3ccc4c(c3)OCO4)CC2)c2ccccc12	D2 antag 31.3
CCN1CCN(c2ncc3c(n2)CCN(Cc2sccc2C)C3)CC1	none (no result: D2 PAM-1, D2 ag-1, D2 antag)
CCOc1ccc(-c2cc(C(=O)NCc3ccc(OC)cc3)c3c(-c4ccc(F)cc4)[nH]nc3n2)cc1	none (no result: D2 PAM-1, D2 ag-1, D2 antag)
COc1ccc(CC(=O)NC2CC(=O)N(c3cccc(F)c3)C2)cc1 (stereo not drawn)	none (no result: D2 PAM-1, D2 ag-1, D2 antag)
O=S(=O)(c1ccc(Cl)cc1)c1nc(-c2cccs2)oc1SCc1ccc(F)cc1	none (no result: D2 PAM-1, D2 ag-1, D2 ag-2, D2 antag)
CC(=O)c1ccc(NC(=O)C[n+]2cccc(C)c2)cc1	D2 antag 37
COc1ccc(NC(=O)C(c2ccc(C)cc2)N(C)C(=O)CNC(C)=O)cc1 (stereo not drawn)	none
COc1ccc(-n2ncc3c2CC(C)(C)CC3NC(=O)c2oc(C)cc2C)cc1 (stereo not drawn)	D2 PAM-2 36
O=C(Oc1ccc(-c2ccccc2)cc1)N1CCOCC1	none
CN1CCC(=C2c3ccccc3C=Cc3ccccc32)CC1	D2 antag 77
Nc1nc(N)nc(-c2cccc(Cl)c2)n1	D2 antag 32
C/C(=N\NC(=O)C1(C)CC1(Br)Br)c1cccc(NC(=O)C2CCC2)c1 (stereo not drawn)	D2 antag 30
O=C(Cn1ccc(=O)[nH]c1=O)c1ccc([N+](=O)[O-])o1	D2 ag-1 46.9 (no result: D2 ag-2, D2 PAM-2, D2 antag)
COc1cc(NC(=O)Cc2c(C(=O)O)n(C)c3ccccc23)cc(OC)c1OC	none (no result: D2 ag-2, D2 PAM-2, D2 antag)
c1ccc(-c2csc3nnc(SCc4ccc5c(c4)OCCO5)n23)cc1	D2 PAM-2 42.8
COc1ccc(C(CNC(=O)CCNS(=O)(=O)c2ccccc2C(F)(F)F)N2CCOCC2)cc1 (stereo not drawn)	none (no result: D2 ag-2, D2 PAM-2, D2 antag)
CC(C(=O)OCC(=O)c1ccc(Br)cc1)N1C(=O)C2C3C=CC(C3)C2C1=O (stereo not drawn)	D2 PAM-2 32
Cn1cccc1Cc1nnc(SCC(=O)NC2CCCC2)n1-c1ccc(F)cc1	D2 antag 36.2
CC(C)OC(=O)c1ccc(Cn2nnc3sc4c(c3c2=O)CCCC4)cc1	none (no result: D2 PAM-1, D2 ag-1, D2 antag)
Cc1csc2nc(-c3ccc(NS(=O)(=O)c4cccc(F)c4)cc3)cn12	none (no result: D2 PAM-1, D2 ag-1, D2 antag)
